Results as given in PubChem BioAssay AID504424 (National Center for Advancing Translational Sciences (NCATS), 2011).
This is one part of the list. Active and inactive are the calls of the source.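 The calls were made as follows: active = compounds that showed inhibition of Dyrk1a and received a fitted potency; inactive = compounds that showed no inhibition.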

biological target: Dual specificity tyrosine-phosphorylation-regulated kinase 1A (Homo sapiens) (UniProt Q13627); experiment: Kinase Inhibition Study on Inhibitors of Dyrk1a (Reaction Biology data); conditions: Reaction Biology kinase assay, 10 uM ATP
From the text: NIH Molecular Libraries Probe Production Centers Network [MLPCN] NIH Chemical Genomics Center [NCGC] MLPCN Grant: 1R03MH084827-01 Assay Submitter (PI): Tom Misteli NCGC Assay Overview: Alternative splicing of pre-mRNAs plays a major role in the regulation of eukaryotic gene expression. Alternative splicing is now thought to be one of the primary reasons for the complexity of higher organisms leading to an average of three protein isoforms per gene. Aberrant splicing can lead to a number of diseases and is known to play a role in rare genetic diseases such as progeria syndrome. Hutchinson-Gilford Progeria Syndrome (HGPS) is a pediatric premature aging disease caused by a spontaneous mutation in the lamin A/C (LMNA) gene due to a single point mutation in the lamin A gene effecting 1 in 4 million people. To identify both specific splicing modulators of the lamin A gene as well as general splicing modulators, a cell-based HTS assay was developed using a minigene reporter system (AIDs, 1459 & 1487). […] The Clk family is part of the CMGC group of protein kinases which includes Dyrks and are essential kinases found in all eukaryotes. […] This AID is to summarize the activity of these analogs in Dyrk1a.
All kinase reactions were performed using 10 uM ATP in the assay. 100% activity was taken from kinase reactions with DMSO alone (the vehicle used for compound stock solutions).

Potency, active:
c1coc(CCNc2ncnc3ccc(-c4ccc5c(c4)OCO5)cc23)c1 0.074 µM, CN(Cc1cncn1C)c1ncnc2ccc(-c3ccc4c(c3)OCO4)cc12 2.45 µM, CC(Nc1ncnc2ccc(-c3ccc4c(c3)OCO4)cc12)c1ccco1 (centres undefined) 5.6 µM, c1nc(N2CCOCC2)c2cc(-c3ccc4c(c3)OCO4)ccc2n1 0.723 µM
